Bioassay records as filed in PubChem BioAssay.
PLK1 PBD inh: blocks phosphopeptide binding to human PLK1 polo-box domain; P53350; Plk1 PBD binding of FITC phosphopeptide, fluorescence polarization; Potency, µM, inactives show max response, negative = inhibition, hits mostly inhibitors; 360,000 compounds, 2.8% hits; AID 720504; also: series mostly up to about 57 µM; % is scaled to controls: 0 for no effect and ±100 for the full control effect; nearly all actives have a fitted effect of over 65% in size
Target sequence (P53350 whole entry, looked up, the tested form may be a part): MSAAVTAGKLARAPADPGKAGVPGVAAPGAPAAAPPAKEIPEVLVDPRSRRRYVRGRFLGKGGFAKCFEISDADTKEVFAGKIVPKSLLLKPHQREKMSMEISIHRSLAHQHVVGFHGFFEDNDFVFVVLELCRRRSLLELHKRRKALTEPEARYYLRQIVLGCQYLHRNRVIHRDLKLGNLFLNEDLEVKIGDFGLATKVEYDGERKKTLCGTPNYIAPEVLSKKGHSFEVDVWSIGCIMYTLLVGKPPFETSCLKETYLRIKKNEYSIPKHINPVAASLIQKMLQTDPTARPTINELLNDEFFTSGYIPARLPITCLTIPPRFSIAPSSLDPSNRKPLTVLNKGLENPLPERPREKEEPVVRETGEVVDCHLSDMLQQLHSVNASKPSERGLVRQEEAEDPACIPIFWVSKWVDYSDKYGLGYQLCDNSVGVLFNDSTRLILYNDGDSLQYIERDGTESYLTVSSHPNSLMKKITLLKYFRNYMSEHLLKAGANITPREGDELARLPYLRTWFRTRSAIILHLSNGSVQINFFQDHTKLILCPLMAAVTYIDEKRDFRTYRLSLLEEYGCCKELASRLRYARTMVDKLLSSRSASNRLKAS
HP1b binding inh: HP1-beta chromodomain-methylated histone interaction inhibition. P83916. AlphaScreen HP1-beta / biotin-H3K9me3 peptide binding. Potency, µM (titrated, usually from 114 µM), without a hit: at the highest dose activity change, negative = inhibition, most hits filed as inhibitors. 390,000 compounds, 0.56% hits; also: nearly all actives have a fitted effect of over 70% in size
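AlphaScreen: HP1-beta (50 nM) preformed 30 min with biotin-H3(1-18)K9me3 peptide (50 nM) in PBS pH 7.4, 0.01% Tween-20. Compound added for 30 min at RT, then streptavidin donor/nickel chelate acceptor beads (10 ug/mL) for 30 min.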
G9a inh: G9a (human) methyltransferase inhibition | G9a H3K9 monomethylation, AlphaScreen, 2 h | AID 504332 | 350,000 compounds, 8.8% hits | Q96KQ7 | Potency, µM (series often up to 102 µM), inactives show at the top dose activity, negative = inhibition, actives largely listed as inhibitors; also: % is scaled to controls: 0 for no effect and ±100 for the full control effect; nearly all actives have a fitted effect of over 75% in size
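Readings reflect AlphaScreen signal from monomethyl-H3K9 antibody detection. HMT at 20 nM; substrate b-H3K9 500 nM; cofactor SAM 20 uM; 2 h RT reaction; compounds tested as titrations in qHTS with 15 min preincubation.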
Sfp PPTase inh: Sfp phosphopantetheinyl transferase inhibition; Q9F4F7; Biochemical Sfp PPTase activity, qHTS; Potency, µM, without a hit: largest response in the series, negative = inhibition, actives largely listed as inhibitors; 310,000 compounds, 3.5% hits; AID 1490;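 also: the enzyme is Sfp with the accession as filed and its product quenches rhodamine fluorescence; 0% = enzyme reaction without inhibitor and -100% = no enzyme wells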
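Step 1, compound plus 15 nM Sfp-PPTase, 15 min, room temperature. Step 2, add rhodamine-CoA (5 uM) and BHQ-2-YbbR (12.5 uM). Step 3, read 525/598 nm fluorescence at 0 and 30 min.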
BAZ2B block: BAZ2B (human) inhibition. AlphaScreen BAZ2B-H3K14Ac peptide displacement. Potency, µM (titrated, usually from 114 µM), for inactives: top-dose activity change, negative = inhibition, usual class: inhibitors. 360,000 compounds, 4.4% hits; also: % is scaled to controls: 0 for no effect and ±100 for the full control effect; nearly all actives have a fitted effect of over 60% in size
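Multi-concentration screen (max 110 uM) measuring displacement of acetylated histone H3 peptide from BAZ2B by AlphaScreen, using 50 nM protein, 50 nM peptide and 10 ug/mL streptavidin donor plus Ni-chelate acceptor beads.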
JMJD2A Tudor: inhibitors of human JMJD2A Tudor domain | 390,000 compounds, 4.4% hits | Potency, µM (doses to about 114 µM), for the others: at the highest dose activity change, negative = inhibition, usual class: inhibitors | AlphaScreen JMJD2A-Tudor / H3K4me3 peptide binding; also: % is scaled to controls: 0 for no effect and ±100 for the full control effect; nearly all actives have a fitted effect of over 50% in size
* hit, by the source's call; ? = inconclusive; · = no result shown; ! = not active in a repeat; [ ] = another dose, or the depositor's remark. A selection: hits, their analogues and other compounds. The true share with any hit is near 12%. Calls follow the shape of the dose curve; as a rule, active = well fitted curve in the direction sought with a large enough effect; inconclusive = small, poorly fitted or top-dose-only effect, or another doubt; inactive = no such curve, though single readings can be large; an effect the other way counts as inactive or inconclusive. Potency is read from the fitted curve at half-maximal effect.

SMILES	PLK1 PBD inh	HP1b binding inh	G9a inh	Sfp PPTase inh	BAZ2B block	JMJD2A Tudor
Cc1ccc(S(=O)(=O)N2CCOCC2)cc1NC(=O)c1ccc(F)cc1F	2.9%	25.4%	·	·	·	12.2%
CCC1=NNc2cccc3c(OC)ccc1c23	·	·	25.1µM*	31.6µM*	28.2µM*	·
CC(=O)[C@@H]1[C@H]2[C@H](C(=O)[C@H]3OC[C@@H]2O3)[C@H]2C=Cc3ccccc3N21	·	·	·	44.7µM*	·	·
O=C(Nc1ccc(Cl)cc1)N1CCN(c2ccc3nnc(-c4ccc(F)cc4)n3n2)CC1	-3.8%	12.8%	6.1%[59 µM]	-10.1%	10.9%	-16.7%
Cc1ccccc1Nc1c(-c2ccc(Cl)s2)nc2ccccn12	·	12.3%	·	·	·	-12.9%
Cc1c([N+](=O)[O-])c(C(=O)N2CCCC2)nn1C	-2.1%	8.4%	28.2%[0.501 µM]	5.9%	-7.3%	-13.1%
C=CCOc1ccc(C2NC(=S)NC(C)=C2C(=O)c2ccccc2)cc1OC (stereo unspecified)	-9.7%	9.3%	39.8µM*	-10.1%	-11.7%	-35.2%
O=S(=O)(NCC(c1cccs1)S(=O)(=O)c1ccccc1)c1ccc(F)cc1 (stereo unspecified)	·	42.6%	-3.0%[59 µM]	·	3.8%	-4.5%
O=C(NCc1ccc(Cl)cc1)N1CCN(C(=O)c2ccccc2)CC1	0.7%	·	·	·	·	·
CN1CCCN(C(=O)c2ccc(Cl)c(S(=O)(=O)N(C)c3ccccc3)c2)CC1	-3.3%	28.4%	50.1µM*	9.2%	-0.2%	-12.8%
Fc1cccc(CN2CCSCC2)c1	-10.3%	?	25.1µM*	-18.4%	50.1µM*	20µM*
CC(C)(C)NC(=O)COC(=O)CNC(=O)C1CCCCC1	·	10.9%[57 µM]	·	·	·	6.9%[57.1 µM]
O=S(=O)(Nc1ccc(N2CCCCC2)cc1)c1ccccc1	-3.8%	?	?	-6.0%	50.1µM*	?
Cc1ccc(NC(=S)c2nc3ccccc3[nH]2)c(C)c1	?	?	?	-1.4%	28.2µM*	?
COc1ccc(NC2CCCN(C(=O)CN3C(=O)c4ccccc4C3=O)C2)cc1OC (stereo unspecified)	2.9%	20.9%	-8.6%	0.4%	-24.8%	-9.8%
COc1ccc(N(C)C(=O)NCc2noc3ccc(C)cc23)c(OC)c1	·	56.2%	19.8%[59 µM]	·	-25.8%	6.2%
COC(=O)C(C)N1C(=O)S/C(=C\c2ccc(-c3ccc(C(=O)O)cc3C)o2)C1=O (stereo unspecified)	29.9µM*	?	39.8µM*	-1.3%	?	?
O=Cc1cccc(OC(=O)/C=C/c2ccco2)c1	?	14.1µM*	?	-31.4%	6.0%[0.457 µM]	35.5µM*
Cc1cccc(C)c1Nc1c(-c2ccc(N3CCOCC3)cc2)nc2cnccn12	-7.3%	0.7%	?	-6.1%	-32.1%	?
CC(C)(C)C1CCc2onc(C(=O)Nc3sc4c(c3C(N)=O)CCCC4)c2C1 (stereo unspecified)	·	?	3.16µM*	·	-0.4%	-24.6%
CCOc1ccccc1CN1CCc2nc(N3CCN(c4ccccc4F)CC3)ncc2C1	·	-5.2%	?	·	56.2µM*	79.4µM*
O=C(Nc1ccccc1)N1CCC2(CC1)CCN(S(=O)(=O)c1ccccc1)CC2	·	·	4.6%[12.7 µM]	-7.6%	·	·
CN(CCc1ccccn1)S(=O)(=O)c1ccc(F)cc1	-5.8%	28.2µM*	7.08µM*	-26.3%	44.7µM*	5.62µM*
CCN(C(=O)c1cc(S(=O)(=O)N2CCCC2)cn1C)c1ccc(OC)cc1	·	9.7%	-3.7%[59 µM]	·	-2.5%	-35.2%
Cc1ccc(NC(=O)CN2C(=O)N/C(=C/c3ccc(C)s3)C2=O)cc1	31.1%	32.1%	?	39.8µM*	10.1%	2.1%
SMILES	PLK1 PBD inh	HP1b binding inh	G9a inh	Sfp PPTase inh	BAZ2B block	JMJD2A Tudor
COC(=O)c1cc2c(ccn2-c2ccc(F)cc2)n1Cc1ccc(OC(C)=O)cc1	2.2%	0.0%	50.1µM*	16.4%	?	?
CC(C)SC1=NC(C)(C)C=C(/C=C/c2c(Cl)cccc2Cl)N1	-21.8%	57.7%	44.7µM*	-15.1%	-15.5%	-2.7%
O=C(Nc1nnc(CCN2CCOCC2)s1)c1ccccc1	?	-3.3%	44.7µM*	?	7.2%	2.1%
CC(OC(=O)c1ccc2c(c1)OCCO2)C(=O)c1ccccc1 (stereo unspecified)	1.8%	55.1%	13.8%	·	7.1%	22.1%
O=C(COc1ccccc1-c1ccccc1)NCc1cccc(Cl)c1	3.1%	172.1%	54.2%	-19.9%	81.4%	86.3%
CC(=O)c1ccccc1NS(=O)(=O)c1cccc2nsnc12	-17.8%	?	50.1µM*	1.8%	50.1µM*	?
CC1C=CCC2C(=O)N(c3cccc(C(=O)NCCc4ccccc4)c3)C(=O)C12 (stereo unspecified)	-19.7%	25.8%	?	5.7%	-21.5%	-20.4%
Cc1cccc(C(=O)NC(NC(=S)Nc2ccc(S(N)(=O)=O)cc2)C(Cl)(Cl)Cl)c1 (stereo unspecified)	-0.9%	16.7%	?	-8.4%	?	-20.8%
CCCCn1c(SCC(=O)N2CCCC2)nnc1-c1ccccc1	-6.6%	26.6%	3.0%	11.8%	-2.5%	8.1%
CN1CCN(C(=O)NCC23CC4CC(CC(C4)C2)C3)CC1	-2.2%	39.2%	·	16.1%	-13.3%	-4.1%
c1ccc(-c2cc(-c3ccccc3)on2)cc1	13.4µM*	1.0%	23.1%	14.0%	3.2%	-19.9%[11.4 µM]
Cc1sc2nc(CSC(C)C(=O)Nc3ccc(C#N)cc3)[nH]c(=O)c2c1C (stereo unspecified)	?	13.1%	15.9%[0.501 µM]	·	3.3%	-11.0%
COc1ccc(NC(=O)C2CCCN(S(=O)(=O)c3cccnc3)C2)cc1OC (stereo unspecified)	0.3%	22.0%	-116.5%[12.7 µM]	2.6%	-9.0%	-15.4%
NC(=S)NNc1cccc(Cl)c1	?	28.9%	8.91µM*	39.8µM*	-1.7%	?
O=C(Nc1ccc(S(=O)(=O)N2CCCC2)cc1)c1cccc(OC(F)F)c1	-2.8%	19.0%	35.5µM*	·	7.3%	-17.6%
Cc1cc(C(=O)OCC(=O)Nc2ccccc2[N+](=O)[O-])c2ccccc2n1	0.3%	27.2%	-45.1%[59 µM]	-5.8%	5.5%	-2.9%
COc1ccc(S(=O)(=O)NC2(C(F)(F)F)NC(=O)N(CCc3ccc(OC)c(OC)c3)C2=O)cc1 (stereo unspecified)	-8.3%	26.7%	50.1µM*!	13.2%	-17.4%	-10.2%
Nc1cc2nsnc2cc1Br	?	?	?	39.8µM*	12.0%[57.1 µM]	-34.7%
